Each structure is given as a SMILES string. Results filed as inconclusive are left out. A number with no mark means an inactive call. Activity calls are given as the source filed them. The call rests on the fitted dose curve; in most records, active means well fitted cell-killing curve with a large enough effect; inconclusive means small, poorly fitted or top-dose-only effect; inactive means flat fitted curve, though single readings scatter. *1 amine or outer side, *2 acyl side, *3 side chain or, on linkers, in order; H or OH if unused. Where a SMILES comes first, the peptide text is derived from it. Bridges are numbered along the chain shown (N, C = ends). Roman numbers before positions name the chains, in order. [ ]: non-standard residue; d: D form. ξ: configuration not given here. Actinocin(9to1) = Cc1c2oc3c(C)ccc(C(=O)[*:1])c3nc-2c(C(=O)[*:2])c(N)c1=O; ξNMeV = CNC(C(=O)O)C(C)C; ξV = CC(C)C(N)C(=O)O; Sar = CNCC(=O)O
On the % scale 0 is the no-effect control and ±100 the full control effect.

The assay can be described thus: Vero cells viability qHTS for Zika virus inhibitors (AID 1347167). The note with it: cytotoxicity counter-screen (Zika); series mostly up to 45.9 µM. From the text:
Avindra Nath, Ph.D., National Institute of Neurological Disorders and Stroke (NINDS), Bethesda, MD
Radhakrishnan Padmanabhan, Ph.D., Georgetown University (GU), Washington D.C.
Zika Virus causes congenital defects, including microcephaly and is associated with Guillain-Barre syndrome, eningoencephalitis and myelitis in infected adult. […] Using a target-based approach, we hope to establish a screening paradigm to uncover novel, cell-active NS2B-NS3 protease (Zika Virus) specific inhibitors from NCATS' collection of small molecules using qHTS.
Four assay panel was created to identify potential Zika Virus inhibitors. Namely, (1) GU unlinked NS2B-NS3 AMC tagged protease qHTS, (2) GU unlinked NS2B-NS3 Rhodamine tagged protease qHTS, (3) NINDS linked NS2B-NS3 AMC tagged protease qHTS, (4) NINDS linked NS2B-NS3 Rhodamine tagged protease qHTS. Identified inhibitors were screened against the Vero and HepG2 cell viability assays using CellTiter Glo to exclude cytotoxic compounds.
Early Translation Branch (ETB)
National Center for Advancing Translational Sciences (NCATS), Rockville, MD
National Institute of Health (NIH), Bethesda, Maryland
Vero and HepG2 Cell Viability Assay:
Vero and HepG2 cell cytotoxicity were determined using a luminescent readout with CellTiter Glo reagent (Promega, Madison, WI), which is based on measuring the ATP content within cells. Briefly, 4 microL of Vero or HepG2 cells at 2.5 x 10^5 cells/mL in DMEM containing 4% FBS were dispensed into 1536-well solid bottom tissue treated white plate using a Multidrop Combi dispenser (Thermo Scientific). Plates were incubated at 37 degrees C, 95% humidity, and 5% CO2 overnight to allow for cell attachment. Compounds were dissolved in DMSO at different concentrations and transferred via pintool (Wako Automation), for a final concentration of 0.029 µM - 57 microM. Plates were again incubated for 24 to 48 hours, followed by a 2 microL addition of CellTiter Glo. Finally, plates were incubated for 30 minutes at 37 degrees C and 5% CO2 before being read on a ViewLux (Perkin Elmer) for luminescence.
For `Cc1c2oc3c(C)ccc(C(=O)N[C@@H]4C(=O)NC(C(C)C)C(=O)N5CCC[C@H]5C(=O)N(C)CC(=O)N(C)C(C(C)C)C(=O)O[C@@H]4C)c3nc-2c(C(=O)N[C@@H]2C(=O)NC(C(C)C)C(=O)N3CCC[C@H]3C(=O)N(C)CC(=O)N(C)C(C(C)C)C(=O)O[C@@H]2C)c(N)c1=O` (stereo partly specified) (I: T[ξV]P[Sar][ξNMeV] / II: T[ξV]P[Sar][ξNMeV]; ester I:1-I:C, II:1-II:C; linker I:N-II:N via Actinocin(9to1)), the call was inactive. For the molecule `COc1cccc(-n2nc(C(=O)O)cc2-c2ccc(C3CCCCC3)c(Cl)c2)c1`, the outcome was inactive. On the same count and under the same terms, for `N#CC1C(=O)Nc2scc(-c3ccc(-c4ccccc4O)cc3)c2C1=O` (stereo unspecified) the value was “inactive”. Same read-out and setting: for `CCOc1c2c(c(OCC)c3ccccc13)C(=O)N(c1ccc(CC(=O)NS(=O)(=O)c3ccccc3)cc1)C2` the value was “inactive”. Turning to `CC(=O)O[C@@H]1C[C@]2(C)[C@@]3(CCC4[C@@]5(C)CC[C@H](O[C@@H]6O[C@H](C(=O)O)[C@@H](O)[C@H](O[C@@H]7O[C@H](CO)[C@H](O)[C@H](O)[C@H]7O[C@@H]7O[C@@H](C)[C@H](O)[C@@H](O)[C@H]7O[C@@H]7OC[C@](O)(CO)[C@H]7O)[C@H]6O[C@@H]6O[C@H](CO)[C@H](O)[C@H](O)[C@H]6O)C(C)(C)C5CC[C@]42C)O[C@@H](O)[C@]12C3CC(C)(C)[C@@H](OC(=O)/C=C/c1ccc(O)c(O)c1)[C@@H]2OC(=O)/C=C/c1ccccc1` (stereo partly specified), the activity change, negative = cytotoxicity is -1.71% [at 8.96 µM]. Take `O=C(O)c1ccc(CCCc2ccc(OCCc3ccc(F)cc3)cc2)o1`: the molecule was called inactive. As for `CC(C)C(=O)c1cn(CC(=O)COc2ccc(Oc3ccccc3)cc2)c2ccc(C(=O)O)cc12`, the molecule was called inactive. The same measure, in the same setting: for `CC(C)C1=CCC(C)(O)C(OC2OC(CO)C(O)C(O)C2O)C1` (stereo unspecified) the value was “inactive”; for `O=C(/C=C/c1c(C(=O)O)[nH]c2cc(Cl)cc(Cl)c12)Nc1ccccc1`, “inactive”.

For `CC(C)N=c1cc2n(-c3ccc(Cl)cc3)c3ccccc3nc-2cc1Nc1ccc(Cl)cc1`, the call was inactive. Still for that read-out and setting: for `CCOc1ccc(-c2ccc(Cn3c(CC(C)(C)C(=O)O)c(SC(C)(C)C)c4cc(OCc5ccc(C)cn5)ccc43)cc2)cn1` the value was “inactive”; for `CC(C)c1cc2c(c(O)c1O[C@@H]1O[C@H](CO)[C@@H](O)[C@H](O)[C@H]1O)CC1(O)CCC(O)C(C)(C)C1CC2` (stereo partly specified), “inactive”. For the molecule `CC(C)(O)C1CC=C(C(=O)OCC2OC(Oc3c(O)cc(C(=O)O)cc3O)C(O)C(O)C2O)CC1` (stereo unspecified), the molecule was called inactive. Turning to `O=C(O)c1cnn(-c2nc3cc(OC(F)(F)F)c(Cl)cc3[nH]2)c1`, the molecule was called inactive. Consider `O=C(O)c1cc(O)c2cccc(O)c2c1O[C@@H]1O[C@H](CO)[C@@H](O)[C@H](O)[C@H]1O`, for which the call was inactive. On the same count and under the same terms, for `CC1(C)CCC(C)(C)c2cc3c(cc21)Sc1ccccc1N=C3c1ccc(C(=O)O)cc1` the value was “inactive”.

Values taken from PubChem BioAssay (NCATS).
